From PubChem BioAssay (EPA / NIEHS)
Records with an inconclusive call do not appear. Where a structure was tested more than once in an assay, its records may differ in their call. The source made the active and inactive calls. How the source made its calls, unless noted: active means hit-call score of the fitted dose curve at least 0.9, where 1 is the maximum; inconclusive means response in the unintended direction; inactive means score below 0.9.

Assays:
[1] = biological target: Nuclear receptor subfamily 1 group I member 2 (Homo sapiens) (UniProt O75469); assay: NVS_NR_hPXR: NovaScreen (NVS) Nuclear Receptor Binding Assay for human Pregnane X Receptor (PXR) (AID 2283365);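 further: a drop in FRET signal versus DMSO baseline means the compound binds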
Method in brief: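 Read-out: TR-FRET, human PXR, 2 h post-dosing, cell-free. Loss of signal vs DMSO taken as binding activity; 25 uM primary, concentration series secondary.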

[2] = biological target: Peroxisome proliferator-activated receptor gamma (Homo sapiens) (UniProt P37231); assay: NVS_NR_hPPARg: NovaScreen (NVS) Nuclear Receptor Binding Assay for human Peroxisome Proliferator-activated Receptor gamma (PPARg) (AID 2283370)
Peroxisome proliferator-activated receptor gamma (Homo sapiens), sequence (P37231 whole entry, looked up): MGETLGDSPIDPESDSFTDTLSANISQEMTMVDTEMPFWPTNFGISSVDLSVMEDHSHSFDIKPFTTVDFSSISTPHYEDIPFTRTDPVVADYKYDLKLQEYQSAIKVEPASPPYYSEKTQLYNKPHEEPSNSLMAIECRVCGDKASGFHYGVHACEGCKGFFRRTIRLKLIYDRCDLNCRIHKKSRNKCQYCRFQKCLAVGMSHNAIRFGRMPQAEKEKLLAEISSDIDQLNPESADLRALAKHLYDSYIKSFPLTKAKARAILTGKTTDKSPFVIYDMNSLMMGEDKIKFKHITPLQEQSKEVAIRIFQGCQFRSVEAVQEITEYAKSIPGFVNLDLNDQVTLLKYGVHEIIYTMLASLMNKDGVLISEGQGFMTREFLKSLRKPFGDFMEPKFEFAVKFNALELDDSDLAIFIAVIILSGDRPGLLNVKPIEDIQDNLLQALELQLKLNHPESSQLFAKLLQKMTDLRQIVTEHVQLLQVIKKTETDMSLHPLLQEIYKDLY
Method in brief: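 Extracted receptor protein, cell-free; compound incubated 2 h then fluorescence polarization read. Baseline: DMSO. Actives from 25 uM duplicate screen re-run across concentrations.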

[3] = biological target: Glucocorticoid receptor (Homo sapiens) (UniProt P04150); assay: NVS_NR_hGR: NovaScreen (NVS) Nuclear Receptor Binding Assay for human Glucocorticoid Receptor (GR) (AID 2283363);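 on AC50: activity is loss of specific radioligand binding signal relative to DMSO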
Glucocorticoid receptor (Homo sapiens), sequence (P04150 whole entry, looked up): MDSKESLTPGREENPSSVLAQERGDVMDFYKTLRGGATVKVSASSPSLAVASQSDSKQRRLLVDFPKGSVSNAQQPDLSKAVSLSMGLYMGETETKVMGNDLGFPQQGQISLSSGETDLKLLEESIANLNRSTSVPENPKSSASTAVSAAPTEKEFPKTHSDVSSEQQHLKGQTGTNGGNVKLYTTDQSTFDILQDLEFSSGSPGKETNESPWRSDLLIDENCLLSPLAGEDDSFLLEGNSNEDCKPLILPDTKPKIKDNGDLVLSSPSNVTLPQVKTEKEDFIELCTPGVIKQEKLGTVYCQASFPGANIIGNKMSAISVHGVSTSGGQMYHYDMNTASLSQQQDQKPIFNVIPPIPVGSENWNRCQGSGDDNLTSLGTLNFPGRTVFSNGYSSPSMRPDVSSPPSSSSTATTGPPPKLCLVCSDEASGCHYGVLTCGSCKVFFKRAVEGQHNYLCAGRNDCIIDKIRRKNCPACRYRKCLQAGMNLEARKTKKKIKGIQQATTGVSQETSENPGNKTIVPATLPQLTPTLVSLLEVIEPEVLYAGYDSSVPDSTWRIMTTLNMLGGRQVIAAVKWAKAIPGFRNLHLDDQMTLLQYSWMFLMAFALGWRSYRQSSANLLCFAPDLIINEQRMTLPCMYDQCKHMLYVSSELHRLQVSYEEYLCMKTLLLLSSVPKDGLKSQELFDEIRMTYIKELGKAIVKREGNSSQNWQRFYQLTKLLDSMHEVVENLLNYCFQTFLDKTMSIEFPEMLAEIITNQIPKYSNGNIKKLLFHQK
Method in brief: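 Compounds first tested in duplicate at 25 uM, actives followed up in concentration series. Binding to extracted GR protein measured as competitive radioligand displacement, filter scintillation read 16 h post-dosing, normalised to DMSO.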

[4] = biological target: Bile acid receptor (Homo sapiens) (UniProt Q96RI1); assay: OT_FXR_FXRSRC1_0480: Odyssey Thera (OT) 8-hour HEK293T Protein-Complementation Assay for Farnesoid X receptor/SRC-1 Co-activator (AID 2283383)
Bile acid receptor (Homo sapiens), sequence (Q96RI1 whole entry, looked up, the tested form may be a part): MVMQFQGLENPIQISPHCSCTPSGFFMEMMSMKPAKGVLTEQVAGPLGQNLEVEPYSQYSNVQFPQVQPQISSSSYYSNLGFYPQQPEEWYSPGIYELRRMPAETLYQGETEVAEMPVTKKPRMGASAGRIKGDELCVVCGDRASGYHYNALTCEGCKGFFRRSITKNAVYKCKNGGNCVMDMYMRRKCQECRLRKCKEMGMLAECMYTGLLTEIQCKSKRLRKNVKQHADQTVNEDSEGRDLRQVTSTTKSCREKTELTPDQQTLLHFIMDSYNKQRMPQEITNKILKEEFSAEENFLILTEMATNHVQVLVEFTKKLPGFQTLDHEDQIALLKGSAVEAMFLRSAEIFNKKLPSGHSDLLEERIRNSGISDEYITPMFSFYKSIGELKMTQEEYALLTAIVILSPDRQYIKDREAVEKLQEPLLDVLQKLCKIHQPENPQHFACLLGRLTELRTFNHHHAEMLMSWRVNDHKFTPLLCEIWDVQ
Method in brief: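 PCA, HEK293T, 8 h compound exposure; FXR–SRC-1 binding reconstitutes split reporter; fluorescence intensity; positive-direction fit vs DMSO.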

[5] = biological target: Bile acid receptor (Homo sapiens) (UniProt Q96RI1); assay: OT_FXR_FXRSRC1_1440: Odyssey Thera (OT) 24-hour HEK293T Protein-Complementation Assay for Farnesoid X receptor/SRC-1 Co-activator (AID 2283384)
Method in brief: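 Measures ligand-driven FXR–SRC-1 co-activator recruitment in HEK293T via fragment complementation, fluorescence intensity at 24 h. DMSO served as negative control and baseline for gain-of-signal fitting.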

[6] = biological target: human Adenosine Transporter (Adot), SLC29A1 (gene 2030) (UniProt Q99808); assay: NVS_TR_hAdoT: NovaScreen (NVS) Transporter Assay for human Adenosine Transporter (Adot) (AID 2283368)
human Adenosine Transporter (Adot), SLC29A1 (gene 2030), sequence (Q99808 whole entry, looked up): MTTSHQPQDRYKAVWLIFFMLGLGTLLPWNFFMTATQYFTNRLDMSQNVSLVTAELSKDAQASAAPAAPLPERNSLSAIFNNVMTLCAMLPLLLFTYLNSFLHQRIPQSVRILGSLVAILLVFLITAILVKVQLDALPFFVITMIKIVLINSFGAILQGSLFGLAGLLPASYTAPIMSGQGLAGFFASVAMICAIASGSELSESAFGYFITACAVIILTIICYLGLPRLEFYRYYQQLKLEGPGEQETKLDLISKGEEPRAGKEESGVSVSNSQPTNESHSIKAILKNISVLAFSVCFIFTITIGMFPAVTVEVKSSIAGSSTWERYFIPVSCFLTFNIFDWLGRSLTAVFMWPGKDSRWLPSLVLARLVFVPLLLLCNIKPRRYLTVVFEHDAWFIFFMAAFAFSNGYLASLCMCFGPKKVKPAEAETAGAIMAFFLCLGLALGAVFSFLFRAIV
Method in brief: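 Binding displacement on U937 extracted protein, read 1 h post-dose by filtration and scintillation counting. Primary duplicate test at 25 uM, then singleton concentration series with 50 uM top; DMSO baseline.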

[7] = biological target: human Serotonin Transporter (SERT), SLC6A4 (gene 6532) (UniProt P31645); assay: NVS_TR_hSERT: NovaScreen (NVS) Transporter Assay for human Serotonin Transporter (SERT) (AID 2283372)
human Serotonin Transporter (SERT), SLC6A4 (gene 6532), sequence (P31645 whole entry, looked up): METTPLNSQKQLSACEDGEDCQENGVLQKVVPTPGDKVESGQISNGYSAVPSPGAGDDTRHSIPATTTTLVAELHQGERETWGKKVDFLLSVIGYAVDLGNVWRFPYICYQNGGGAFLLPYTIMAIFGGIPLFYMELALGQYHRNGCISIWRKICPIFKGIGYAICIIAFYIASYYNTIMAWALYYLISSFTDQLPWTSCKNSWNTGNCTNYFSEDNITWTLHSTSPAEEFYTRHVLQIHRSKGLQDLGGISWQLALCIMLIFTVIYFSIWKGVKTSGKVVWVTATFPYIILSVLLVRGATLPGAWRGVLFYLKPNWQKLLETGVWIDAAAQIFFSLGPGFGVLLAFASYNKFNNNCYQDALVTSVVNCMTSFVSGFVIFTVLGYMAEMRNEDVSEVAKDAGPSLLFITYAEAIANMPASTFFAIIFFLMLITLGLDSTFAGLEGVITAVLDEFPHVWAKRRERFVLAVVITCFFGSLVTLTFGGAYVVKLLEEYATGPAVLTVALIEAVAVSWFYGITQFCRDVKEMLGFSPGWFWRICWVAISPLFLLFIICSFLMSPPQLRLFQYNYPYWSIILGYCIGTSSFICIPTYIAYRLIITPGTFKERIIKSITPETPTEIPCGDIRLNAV
Method in brief: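 Human platelet membrane preparation; displacement of radioligand from serotonin transporter measured after 1 h by filtration and scintillation counting. Single 25 uM duplicate screen, then concentration series for actives, with DMSO as negative baseline.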

[8] = biological target: rat Serotonin Transporter (SERT), Slc6a4 (gene 25553) (UniProt P31652); assay: NVS_TR_rSERT: NovaScreen (NVS) Transporter Assay for rat Serotonin Transporter (SERT) (AID 2283375)
rat Serotonin Transporter (SERT), Slc6a4 (gene 25553), sequence (P31652 whole entry, looked up): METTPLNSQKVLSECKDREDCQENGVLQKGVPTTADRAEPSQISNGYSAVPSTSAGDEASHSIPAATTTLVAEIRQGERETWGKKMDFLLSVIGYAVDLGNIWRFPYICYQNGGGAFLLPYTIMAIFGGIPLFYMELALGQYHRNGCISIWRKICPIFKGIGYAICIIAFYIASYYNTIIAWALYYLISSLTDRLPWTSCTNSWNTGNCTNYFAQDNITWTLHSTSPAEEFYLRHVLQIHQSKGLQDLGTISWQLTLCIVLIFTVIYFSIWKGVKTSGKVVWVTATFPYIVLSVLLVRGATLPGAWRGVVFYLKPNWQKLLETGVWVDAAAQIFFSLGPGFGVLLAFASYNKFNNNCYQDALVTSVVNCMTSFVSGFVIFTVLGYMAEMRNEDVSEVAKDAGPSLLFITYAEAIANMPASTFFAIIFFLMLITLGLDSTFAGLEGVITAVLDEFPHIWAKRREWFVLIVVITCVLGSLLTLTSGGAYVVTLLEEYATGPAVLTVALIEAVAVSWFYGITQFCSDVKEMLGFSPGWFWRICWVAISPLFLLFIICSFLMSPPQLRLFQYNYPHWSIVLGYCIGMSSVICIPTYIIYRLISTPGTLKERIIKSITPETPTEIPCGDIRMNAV
Method in brief: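 Using rat forebrain membrane SERT, test chemicals compete with a radioligand for 1 hour, and bound counts are taken by filter-based scintillation. Screening starts at 25 uM in duplicate, followed by concentration series for actives.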

[9] = test system: guinea pig Dopamine Transporter (DAT), gene 100714898; assay: NVS_TR_gDAT: NovaScreen (NVS) Transporter Assay for guinea pig Dopamine Transporter (DAT) (AID 2283369);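 further: active compounds lower bound radioligand signal relative to DMSO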
Method in brief: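 Primary pass: duplicate wells at 25 uM, threshold e.g. 30% inhibition. Follow-up: singleton concentration-response, highest 50 uM. Radioligand binding on guinea pig striatal membranes, 2 h, filtration scintillation detection.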

[10] = biological target: human Dopamine Transporter (DAT), SLC6A3 (gene 6531) (UniProt Q01959); assay: NVS_TR_hDAT: NovaScreen (NVS) Transporter Assay for human Dopamine Transporter (DAT) (AID 2283374);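 further: activity means loss of bound radioligand signal relative to DMSO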
human Dopamine Transporter (DAT), SLC6A3 (gene 6531), sequence (Q01959 whole entry, looked up): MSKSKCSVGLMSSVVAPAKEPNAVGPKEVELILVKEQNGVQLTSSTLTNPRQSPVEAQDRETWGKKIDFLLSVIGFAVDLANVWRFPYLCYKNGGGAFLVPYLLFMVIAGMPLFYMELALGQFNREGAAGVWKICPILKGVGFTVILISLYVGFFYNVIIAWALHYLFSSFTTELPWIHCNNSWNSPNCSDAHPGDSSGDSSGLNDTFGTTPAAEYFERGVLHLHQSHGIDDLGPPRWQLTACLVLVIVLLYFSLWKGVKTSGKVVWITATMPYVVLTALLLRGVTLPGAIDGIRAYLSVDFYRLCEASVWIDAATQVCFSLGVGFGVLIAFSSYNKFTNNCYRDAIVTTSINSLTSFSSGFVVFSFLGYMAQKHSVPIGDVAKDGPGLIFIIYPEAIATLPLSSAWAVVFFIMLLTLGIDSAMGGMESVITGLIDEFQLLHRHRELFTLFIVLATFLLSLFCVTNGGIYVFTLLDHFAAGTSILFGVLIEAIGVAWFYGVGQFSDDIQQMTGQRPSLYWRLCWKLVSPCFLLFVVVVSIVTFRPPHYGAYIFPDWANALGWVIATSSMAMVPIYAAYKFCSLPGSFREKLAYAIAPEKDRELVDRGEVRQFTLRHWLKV
Method in brief: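 Duplicate single-point screening at 25 uM preceded concentration-series follow-up of actives. Binding was measured by competitive displacement of a radioligand from DAT protein, filter-counted by scintillation 1 h after dosing. Decrease relative to DMSO taken as activity.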

[11] = biological target: Agonist Androgen Response Element (ARE), AR (gene 367) (UniProt P10275); assay: OT_AR_ARELUC_AG_1440: Odyssey Thera (OT) 24-hour CHO-K1 Luciferase Assay for Agonist Androgen Response Element (ARE) (AID 2283379)
Agonist Androgen Response Element (ARE), AR (gene 367), sequence (P10275 whole entry, looked up): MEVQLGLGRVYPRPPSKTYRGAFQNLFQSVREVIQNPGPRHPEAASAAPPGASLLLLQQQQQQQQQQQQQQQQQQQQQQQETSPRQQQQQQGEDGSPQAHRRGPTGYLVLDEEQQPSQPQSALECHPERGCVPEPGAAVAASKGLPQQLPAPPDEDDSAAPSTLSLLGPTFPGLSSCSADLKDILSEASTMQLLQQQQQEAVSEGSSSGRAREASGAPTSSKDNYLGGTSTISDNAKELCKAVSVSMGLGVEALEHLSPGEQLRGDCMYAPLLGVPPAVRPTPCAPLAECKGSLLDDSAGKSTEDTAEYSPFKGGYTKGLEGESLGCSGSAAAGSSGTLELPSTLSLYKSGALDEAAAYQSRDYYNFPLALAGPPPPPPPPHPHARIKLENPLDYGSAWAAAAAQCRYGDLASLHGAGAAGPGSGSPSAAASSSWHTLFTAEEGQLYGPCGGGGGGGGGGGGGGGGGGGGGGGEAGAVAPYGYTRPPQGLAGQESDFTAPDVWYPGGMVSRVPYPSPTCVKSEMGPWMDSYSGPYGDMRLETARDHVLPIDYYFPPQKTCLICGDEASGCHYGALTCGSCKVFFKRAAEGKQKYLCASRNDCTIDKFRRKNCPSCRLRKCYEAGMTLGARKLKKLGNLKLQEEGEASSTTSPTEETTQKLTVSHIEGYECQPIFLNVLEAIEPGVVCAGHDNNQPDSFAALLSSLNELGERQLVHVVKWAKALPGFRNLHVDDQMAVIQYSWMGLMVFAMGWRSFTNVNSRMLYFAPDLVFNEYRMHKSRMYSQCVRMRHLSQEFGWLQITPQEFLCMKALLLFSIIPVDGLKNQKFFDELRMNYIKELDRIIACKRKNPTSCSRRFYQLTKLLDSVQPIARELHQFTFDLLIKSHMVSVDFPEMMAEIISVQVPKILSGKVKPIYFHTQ
Method in brief: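 Readout: luciferase bioluminescence from CHO-K1 ARE-luc cells, measured 24 h post-dosing; agonism = increased mean luminescence vs DMSO controls, fitted in positive direction.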

[12] = biological target: Retinoic acid receptor alpha (Homo sapiens) (UniProt P10276); assay: NVS_NR_hRARa_Agonist: NovaScreen (NVS) Nuclear Receptor Binding Assay for human Retinoic Acid Alpha Receptor Agonism (RAR) (AID 2283361)
Method in brief: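 Agonist-mode TR-FRET binding format using extracted protein, measured at 2 h post-dosing. Initial duplicate single-point screen at 25 uM preceded concentration series for actives; activity was normalized to DMSO baseline.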

[13] = biological target: rat Androgen Receptor (AR), Ar (gene 24208) (UniProt P15207); assay: NVS_NR_rAR: NovaScreen (NVS) Nuclear Receptor Binding Assay for rat Androgen Receptor (AR) (AID 2283366)
Method in brief: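 Actives from a duplicate single-concentration (25 uM) primary run went on to concentration series. Displacement of radioligand was counted by filtration and scintillation, 18 h post-dose, using prostate extracts from testosterone-pretreated rats, with DMSO as baseline.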

[14] = biological target: Estrogen receptor beta (Homo sapiens) (UniProt Q92731); assay: OT_ER_ERbERb_1440: Odyssey Thera (OT) 24-hour HEK293T Protein-Complementation Assay for Estrogen Receptor-beta/-beta Homodimer (AID 2283380);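 further: fluorescence gain from ER beta LBD homodimer complementation read by laser scanning cytometry; scored as signal increase over DMSO baseline for both agonists and antagonists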
Method in brief: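 Fluorescence increase, nuclear for agonists or whole-cell for antagonists, relative to DMSO vehicle, quantified by laser scanning cytometer after fixation and Draq5 staining. Readout from 24 h treatment of HEK293T cells carrying complementation-paired ER beta LBD (aa 310-547).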

[15] = biological target: Estrogen receptor (Homo sapiens) (UniProt P03372); assay: OT_ERa_GFPERaERE_0480: Odyssey Thera (OT) 8-hour HeLa Transcription Induction Assay for Estrogen Receptor (AID 2283381; active means hit-call score of the fitted dose curve at least 0.9, where 1 is the maximum; inactive means score below 0.9)
Method in brief: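 Human cervical HeLa cells were treated for 8 hours, after which ERE-driven GFP induction was measured by fluorescence microscopy; increases over DMSO baseline defined activity.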

[16] = biological target: Estrogen receptor (Homo sapiens) (UniProt P03372); assay: OT_ERa_GFPERaERE_0120: Odyssey Thera (OT) 2-hour HeLa Transcription Induction Assay for Estrogen Receptor (AID 2283382)
Method in brief: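 Cells (human cervical HeLa) receive compound, incubate 2 hours, then are imaged for fluorescent reporter induction. Images are quantified by high content analysis, and activity is fitted as gain of signal against DMSO.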

[17] = biological target: guinea pig Sigma Receptor, Non-selective Binding, SIGMAR1 (gene 100135589) (UniProt Q60492); assay: NVS_OR_gSIGMA_NonSelective: NovaScreen (NVS) Nuclear Receptor Binding Assay for guinea pig Sigma Receptor, Non-selective Binding (AID 2283367)
Method in brief: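 Guinea pig brain membrane sigma sites were labelled with a radioligand, and bound radioactivity was counted after filtration 1 h post-dose. Compounds were screened at 25 uM in duplicate, then retested as concentration series when active.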

[18] = biological target: Norway rat Vesicular Monoamine Transporter (VMAT2), neurotransmitter transporter, Slc18a2 (gene 25549) (UniProt Q01827); assay: NVS_TR_rVMAT2: NovaScreen (NVS) Transporter Assay for Norway rat Vesicular Monoamine Transporter (VMAT2), neurotransmitter transporter (AID 2283376);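 further: actives lower the bound radioligand signal below the DMSO level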
Method in brief: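 Using rat forebrain membranes, specific radioligand binding to VMAT2 was measured by filtration and scintillation counting after 1 hour. Chemicals screened at 25 uM in duplicate, actives retested in concentration series, DMSO baseline.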

CN(C)[C@@H]1C(=O)C(C(N)=O)=C(O)[C@@]2(O)C(=O)C3=C(O)c4c(O)cccc4[C@@](C)(O)[C@H]3[C@H](O)[C@@H]12
AC50 [1]: 2.08 µM (active) | outcome [1]: inactive | AC50 [2]: 20.2 µM (active) | outcome [2]: inactive

CNc1cnn(-c2cccc(C(F)(F)F)c2)c(=O)c1Cl
outcome [3]: inactive | outcome [2]: inactive | outcome [4]: inactive | outcome [5]: inactive

COc1ccc(C(=CC(=O)N2CCOCC2)c2ccc(Cl)cc2)cc1OC
AC50 [3]: 13.4 µM (active) | AC50 [6]: 9.48 µM (active) | outcome [7]: inactive | outcome [8]: inactive | AC50 [4]: 31.5 µM (active) | AC50 [5]: 76.3 µM (active)

CC(C)=CC1C(C(=O)OCN2C(=O)C3=C(CCCC3)C2=O)C1(C)C (stereo not drawn)
AC50 [6]: 25 µM (active) | outcome [9]: inactive | outcome [7]: inactive | outcome [10]: inactive | outcome [8]: inactive | outcome [11]: inactive

CCOC(=O)COc1cc(-c2nn(C)c(OC(F)F)c2Cl)c(F)cc1Cl
outcome [12]: inactive | outcome [11]: inactive

CCOP(=S)(OCC)SCCSCC
outcome [3]: inactive | outcome [2]: inactive

CC1(C(=O)Nc2ccc(O)c(Cl)c2Cl)CCCCC1
AC50 [9]: 3.33 µM (active) | AC50 [10]: 4.68 µM (active) | outcome [4]: inactive | outcome [5]: inactive

CCCCOC(=O)c1ccccc1C(=O)O
outcome [13]: inactive | outcome [9]: inactive | outcome [2]: inactive | AC50 [10]: 8.41 µM (active) | outcome [11]: inactive | outcome [14]: inactive | outcome [4]: inactive | outcome [5]: inactive

O=[N+]([O-])c1cc(C(F)(F)F)c(Cl)c([N+](=O)[O-])c1Nc1ncc(C(F)(F)F)cc1Cl
outcome [12]: inactive | AC50 [2]: 0.319 µM (active) | outcome [10]: inactive | AC50 [15]: 17.9 µM (active) | AC50 [16]: 77.7 µM (active)

C#CC(C)(C)NC(=O)c1cc(Cl)cc(Cl)c1
outcome [3]: inactive | AC50 [17]: 1.94 µM (active)

CCCOCC(=Nc1ccc(Cl)cc1C(F)(F)F)n1ccnc1
AC50 [3]: 7.9 µM (active) | AC50 [17]: 7.82 µM (active) | AC50 [6]: 25 µM (active) | outcome [9]: inactive | AC50 [2]: 17.6 µM (active) | outcome [7]: inactive | AC50 [10]: 10.2 µM (active) | outcome [8]: inactive | outcome [18]: inactive | AC50 [5]: 11.2 µM (active)
